Laboratory results: PubChem BioAssay (NCI)
The panel holds about 83,000 compounds, 20% with a hit somewhere; the sample as a whole holds those more often.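 Activity criterion: percent growth below 10, measured after cells in 96-well plates were exposed to a single compound concentration for 48 hours.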 Activity calls are given as the source filed them.

Experiments:
Assay in all cases: NCI-60 one-dose screen, 48 h (100 = growth as untreated, 0 = no growth, -100 = all killed)
Conditions in all cases: 10 µM unless noted
HCT-15 colon = system: HCT-15 colon
HT29 colon = system: HT29 colon
SNB-75 CNS = system: SNB-75 CNS
SNB-19 CNS = system: SNB-19 CNS
U251 CNS = system: U251 CNS
PC-3 prostate = system: PC-3 prostate
SK-MEL-5 melanoma = system: SK-MEL-5 melanoma
UACC-62 melanoma = system: UACC-62 melanoma
LOX IMVI melanoma = system: LOX IMVI melanoma
SK-MEL-28 melanoma = system: SK-MEL-28 melanoma

Measured: growth

Clc1ccc2c(c1)C[C@H]1C[C@@H](c3cccs3)N2O1
inactive: HCT-15 colon 97.2% | HT29 colon 111% | SNB-75 CNS 101% | SNB-19 CNS 114% | U251 CNS 93.7% | PC-3 prostate 91.6% | SK-MEL-5 melanoma 99.5% | UACC-62 melanoma 105% | LOX IMVI melanoma 93.2% | SK-MEL-28 melanoma 110%

CCN1C(=O)C2(Nc3ccccc3S2)c2cc(C)ccc21 (stereo not given)
inactive: HCT-15 colon 101% | HT29 colon 107% | SNB-75 CNS 76.2% | SNB-19 CNS 107% | U251 CNS 97.5% | PC-3 prostate 89% | SK-MEL-5 melanoma 95.1% | UACC-62 melanoma 102% | LOX IMVI melanoma 103% | SK-MEL-28 melanoma 105%

O=C1c2ccccc2-c2nnc(-c3ccc(Br)cc3)cc21
inactive: HCT-15 colon 59.8% | HT29 colon 82.5% | SNB-75 CNS 36.9% | SNB-19 CNS 87.1% | U251 CNS 28.8% | PC-3 prostate 51.3% | SK-MEL-5 melanoma 51.1% | UACC-62 melanoma 16% | SK-MEL-28 melanoma 13.8%
active: LOX IMVI melanoma 1.78%

CCCCc1ccc(NC(=O)C(F)(F)F)cc1
inactive: HCT-15 colon 105% | HT29 colon 99.8% | SNB-75 CNS 102% | SNB-19 CNS 106% | U251 CNS 97.4% | PC-3 prostate 101% | SK-MEL-5 melanoma 106% | UACC-62 melanoma 99.9% | LOX IMVI melanoma 95.5% | SK-MEL-28 melanoma 112%

CN1CCc2cccc3c2C1Cc1ccc(O)c(O)c1-3 (stereo not given)
inactive: HCT-15 colon 70.7% | HT29 colon 76.2% | SNB-75 CNS 83.6% | SNB-19 CNS 111% | U251 CNS 99.9% | PC-3 prostate 65.6% | SK-MEL-5 melanoma 97.5% | UACC-62 melanoma 105% | LOX IMVI melanoma 67.8% | SK-MEL-28 melanoma 115%

CCCCC/C=C\C/C=C/CCCCCCCCNC(=O)Nc1ccc([N+](=O)[O-])cc1
inactive: HCT-15 colon 78% | HT29 colon 60.7% | SNB-75 CNS 103% | SNB-19 CNS 89.6% | U251 CNS 51.3% | PC-3 prostate 16.3% | SK-MEL-5 melanoma 103% | UACC-62 melanoma 68.4% | LOX IMVI melanoma 17.4% | SK-MEL-28 melanoma 106%

Cc1cc(O)cc2c1[C@H]1CC[C@]3(C)[C@@H](O)CC[C@H]3[C@@H]1C=C2
inactive: HCT-15 colon 78.7% | HT29 colon 93.5% | SNB-75 CNS 76.2% | SNB-19 CNS 94.7% | U251 CNS 92.5% | PC-3 prostate 86.3% | SK-MEL-5 melanoma 83.8% | UACC-62 melanoma 73.5% | LOX IMVI melanoma 81.3% | SK-MEL-28 melanoma 99.8%

COc1ccc(-c2nc3sc(C)nn3c2-c2nc3cc(C)c(C)cc3[nH]2)cc1
inactive: HCT-15 colon 80.6% | HT29 colon 99.2% | SNB-75 CNS 87.1% | SNB-19 CNS 110% | U251 CNS 103% | PC-3 prostate 86% | SK-MEL-5 melanoma 93% | UACC-62 melanoma 88.5% | LOX IMVI melanoma 94.8% | SK-MEL-28 melanoma 96%

CCOC(=O)c1c(Cl)c2c(n1Cc1cc(OC)cc(OC)c1)-c1oncc1CCC2
inactive: HCT-15 colon 21.5% | SNB-19 CNS 55.8% | U251 CNS 33.2% | PC-3 prostate 23.4% | SK-MEL-5 melanoma 17.7% | UACC-62 melanoma 28.5% | LOX IMVI melanoma 43.7% | SK-MEL-28 melanoma 40.7%
active: HT29 colon 3.92% | SNB-75 CNS 1.91%

COc1cc2cc(Oc3ccc(NC(=O)Nc4cccc(C(F)(F)F)c4)cc3)c(C)nc2cc1OCCN1CCCCC1
active: HCT-15 colon -81.9% | HT29 colon -81.7% | SNB-75 CNS -70.3% | SNB-19 CNS -55.1% | U251 CNS -82.4% | PC-3 prostate -54.6% | SK-MEL-5 melanoma -94.1% | UACC-62 melanoma -74.2% | LOX IMVI melanoma -94.3% | SK-MEL-28 melanoma -92.1%

CCN1CCN(c2nc3ccccc3c3c(=O)c4cc(F)ccc4sc23)CC1
inactive: HCT-15 colon 48.2% | HT29 colon 28% | SNB-75 CNS 39.7% | SNB-19 CNS 80.9% | U251 CNS 46.5% | PC-3 prostate 78% | SK-MEL-5 melanoma 82.8% | UACC-62 melanoma 44.1% | LOX IMVI melanoma 60.9% | SK-MEL-28 melanoma 78.2%

COc1cc(C2C3=C(COC3=O)N(CCO)c3cc4c(cc32)OCO4)cc(OC)c1O (stereo not given)
active: HT29 colon 8.44% | SNB-75 CNS -11.3%
inactive: HCT-15 colon 44.8% | SNB-19 CNS 41.5% | U251 CNS 21.4% | PC-3 prostate 29.5% | SK-MEL-5 melanoma 29.3% | UACC-62 melanoma 26.2% | LOX IMVI melanoma 40.1% | SK-MEL-28 melanoma 59.5%

O=C(c1ccccc1)C(Br)C(Br)c1cccc([N+](=O)[O-])c1 (stereo not given)
active: HCT-15 colon -26.6% | HT29 colon -42.4% | LOX IMVI melanoma -79.4%
inactive: SNB-75 CNS 80.9% | SNB-19 CNS 82.4% | U251 CNS 17.7% | PC-3 prostate 67.4% | SK-MEL-5 melanoma 77.1% | UACC-62 melanoma 81.4% | SK-MEL-28 melanoma 63.6%

O=C1/C(=C/c2ccc(Oc3ccccc3)cc2)N=C(c2ccccc2)N1CCc1cccs1
inactive: HCT-15 colon 92.4% | HT29 colon 35% | SNB-75 CNS 63.2% | SNB-19 CNS 89% | U251 CNS 93.9% | PC-3 prostate 62.1% | SK-MEL-5 melanoma 95.2% | UACC-62 melanoma 72% | LOX IMVI melanoma 62.1% | SK-MEL-28 melanoma 94%

Cc1nn2c(-c3nc4ccc(Cl)cc4[nH]3)c(-c3ccc(F)cc3)nc2s1
inactive: HCT-15 colon 76.4% | HT29 colon 94.4% | SNB-75 CNS 86.3% | SNB-19 CNS 112% | U251 CNS 97.6% | PC-3 prostate 78.6% | SK-MEL-5 melanoma 90.9% | UACC-62 melanoma 91.6% | LOX IMVI melanoma 91.1% | SK-MEL-28 melanoma 93.8%

CCCCCn1c(=N)n(CC(O)COc2cccc(C)c2)c2ccccc21 (stereo not given)
inactive: HCT-15 colon 11.1% | HT29 colon 72.7% | SNB-19 CNS 20% | UACC-62 melanoma 25.7% | LOX IMVI melanoma 13.7% | SK-MEL-28 melanoma 31.2%
active: SNB-75 CNS 2.13% | U251 CNS 1.64% | PC-3 prostate 7.46% | SK-MEL-5 melanoma -73.3%

O=c1oc2ccccc2cc1-c1csc(N=Nc2c(O)[nH]c3ccc(Br)cc23)n1
inactive: HCT-15 colon 105% | HT29 colon 109% | SNB-75 CNS 86.2% | SNB-19 CNS 95.8% | U251 CNS 103% | PC-3 prostate 102% | SK-MEL-5 melanoma 96.5% | UACC-62 melanoma 95% | LOX IMVI melanoma 99.9% | SK-MEL-28 melanoma 101%

COc1cc(/C=N/NC(=O)c2cnn3c2NC(c2ccccc2)C3)cc(OC)c1OC (stereo not given)
inactive: HCT-15 colon 37.7% | HT29 colon 20.5% | SNB-75 CNS 52.4% | SNB-19 CNS 66.2% | U251 CNS 66.9% | PC-3 prostate 56.2% | SK-MEL-5 melanoma 50.4% | UACC-62 melanoma 57.4% | LOX IMVI melanoma 61.3% | SK-MEL-28 melanoma 70.4%

CCOC(=O)c1[nH]c2cc(Cl)ccc2c1[C@@H](C(=O)NC(C)(C)C)N(CC)C(=O)CCCCC#Cc1cccc2c1CN(C1CCC(=O)NC1=O)C2=O (stereo not given in full)
inactive: SNB-19 CNS 28.2% | U251 CNS 27.8% | PC-3 prostate 11.7% | UACC-62 melanoma 27.2% | SK-MEL-28 melanoma 29.6%
active: HCT-15 colon -2.23% | HT29 colon 8.65% | SNB-75 CNS 0.961% | SK-MEL-5 melanoma -53.4% | LOX IMVI melanoma 8.52%

c1ccc2cc(Cn3c(-c4ccc5ccccc5c4)[n+](Cc4ccc5ccccc5c4)c4ccccc43)ccc2c1
active: HCT-15 colon -74.6% | HT29 colon -71.7% | SNB-75 CNS -69.5% | SNB-19 CNS -76.4% | U251 CNS -78.6% | PC-3 prostate -57.8% | SK-MEL-5 melanoma -97.2% | UACC-62 melanoma -87.8% | LOX IMVI melanoma -98.8% | SK-MEL-28 melanoma -55.3%

CCOc1ccc(-c2cnnn2-c2nonc2-n2cccc2)cc1
inactive: HCT-15 colon 22.6% | SNB-19 CNS 37% | U251 CNS 17.6% | PC-3 prostate 30.4% | SK-MEL-5 melanoma 24.7% | UACC-62 melanoma 35.6% | LOX IMVI melanoma 33.1% | SK-MEL-28 melanoma 37.5%
active: HT29 colon 1.88% | SNB-75 CNS 5.23%

COc1ccc(-c2nc3sccn3c2/C=C/C(=O)c2cc(OC)c(OC)c(OC)c2)cc1OC
inactive: HCT-15 colon 22% | SNB-19 CNS 28.5% | U251 CNS 10% | PC-3 prostate 22.6% | UACC-62 melanoma 15.3% | SK-MEL-28 melanoma 53.2%
active: HT29 colon 4.2% | SNB-75 CNS -8.25% | SK-MEL-5 melanoma 5.76% | LOX IMVI melanoma 9.65%

COC(=O)c1c2c(c(C)[n+]([O-])c1C)C(=O)C=C(NCc1ccc(Cl)cc1)C2=O
inactive: SK-MEL-28 melanoma 10.6%
active: HCT-15 colon -54.8% | HT29 colon 2.63% | SNB-75 CNS -94.8% | SNB-19 CNS -23.5% | U251 CNS -7.46% | PC-3 prostate 1.07% | SK-MEL-5 melanoma -98.8% | UACC-62 melanoma -65.5% | LOX IMVI melanoma -23.2%

COc1cccc(OC(=O)c2ccccc2)c1OC(=O)c1ccccc1
inactive: HCT-15 colon 70.9% | HT29 colon 85.3% | SNB-75 CNS 55.3% | SNB-19 CNS 73.5% | U251 CNS 49.2% | PC-3 prostate 77% | SK-MEL-5 melanoma 56.9% | UACC-62 melanoma 66% | LOX IMVI melanoma 63% | SK-MEL-28 melanoma 84.7%

Nc1nc2c(s1)CCc1c-2c(Br)n(Cc2ccccc2)c1Br
inactive: HCT-15 colon 50.8% | HT29 colon 97.6% | SNB-75 CNS 89.5% | SNB-19 CNS 105% | U251 CNS 91.6% | PC-3 prostate 89.1% | SK-MEL-5 melanoma 89.3% | UACC-62 melanoma 78.3% | LOX IMVI melanoma 86.1% | SK-MEL-28 melanoma 100%

CCCCC(O)Cn1ncc(C(=O)OCC)c1NC(=O)NCc1ccccc1C(F)(F)F (stereo not given)
inactive: HCT-15 colon 98% | HT29 colon 107% | SNB-75 CNS 92.6% | SNB-19 CNS 94.4% | U251 CNS 95.3% | PC-3 prostate 86.6% | SK-MEL-5 melanoma 95.9% | UACC-62 melanoma 87.6% | LOX IMVI melanoma 98.4% | SK-MEL-28 melanoma 111%

COc1cc(CNCCN2C(=O)c3ccc4c5c(ccc(c35)C2=O)C(=O)N(CCNCc2cc(OC)c(OC)c(OC)c2)C4=O)cc(OC)c1OC
active: HCT-15 colon -66.2% | HT29 colon -52.3% | SNB-75 CNS -98% | SNB-19 CNS -79.8% | U251 CNS -68.1% | PC-3 prostate -73.1% | SK-MEL-5 melanoma -87.7% | UACC-62 melanoma -92.4% | LOX IMVI melanoma -99% | SK-MEL-28 melanoma -89.3%
